In PubChem BioAssay (NCATS):
Results filed as inconclusive are left out. A call without a number means that no potency is given here. Calls of active or inactive are those of the source. Unless noted, calls follow the shape of the dose curve; as a rule, active = well fitted curve in the direction sought with a large enough effect; inconclusive = small, poorly fitted or top-dose-only effect, or another doubt; inactive = no such curve, though single readings can be large; an effect the other way counts as inactive or inconclusive.

Experiments:
[1] = qHTS Assay for Identification of Small Molecule Antagonists for Thrombopoietin (TPO) Signaling Pathway (AID 918); conditions: TPO-dependent cell signaling reporter, antagonist mode; also: potency is read from the fitted curve at half-maximal effect; nearly all actives have a fitted effect of over 60% in size
Method in brief: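 First, Ba/F3 reporter cells expressing human TPO receptor were held overnight without IL-3. Next, compound and 26 pM TPO were added. After 24 hrs incubation at 37 C, luciferase luminescence under the Glycoprotein IIb promoter was recorded.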

[2] = molecular target: Muscarinic acetylcholine receptor M1 (Rattus norvegicus) (UniProt P08482); experiment: qHTS Assay for Antagonists of Acetylcholine Muscarinic M1 Receptor: Kinetic Measurement of Intracellular Calcium Response (AID 943); conditions: M1-expressing cells, kinetic intracellular calcium fluorescence; series mostly up to 35.3 µM;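 also: Fluo-4 calcium signal as peak divided by basal fluorescence over 4 min; nearly all actives have a fitted effect of over 75% in size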
Method in brief: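 Intracellular calcium flux, recorded with Fluo-4 in a kinetic plate reader, served as signal; the response to carbachol at EC80 (100 nM final) was taken as maximal over minimal fluorescence after a 10 min compound pre-incubation in rat M1-CHO cells.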

[3] = molecular target: Muscarinic acetylcholine receptor M1 (Rattus norvegicus) (UniProt P08482); experiment: qHTS Assay for Antagonists of Acetylcholine Muscarinic M1 Receptor: Measurement of IP-One Response (AID 944); conditions: CHO-M1 cells, IP-One HTRF, antagonist mode; series mostly up to 46.1 µM; also: nearly all actives have a fitted effect of over 75% in size; also: potency is read from the fitted curve at half-maximal effect
Method in brief: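 Steps: plate transfected CHO-M1 cells overnight; add test compound, 10 min; add carbachol (200 nM, EC80) in stimulation buffer with LiCl; incubate 30 min; add labelled IP1 tracer and anti-IP1 antibody in lysis buffer; read HTRF after 10 min.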

[4] = molecular target: Pyruvate kinase (Leishmania mexicana) (UniProt Q27686); experiment: qHTS Validation Assay for Inhibitors of Leishmania Mexicana Pyruvate Kinase (AID 945); conditions: purified L. mexicana pyruvate kinase, enzyme activity, E451W mutant enzyme; series mostly up to 57.5 µM
Method in brief: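 Substrate mix (0.5 mM PEP, 0.1 mM ADP, 7 mM MgCl2, 50 mM KCl, pH 7.2 imidazole) received compound by pin tool, then 0.2 nM LmPYK E451W. After 1 h at room temperature, PKLight was added and luminescence measured.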

[5] = molecular target: Pyruvate kinase PKM (Homo sapiens) (UniProt P14618); experiment: qHTS Assay for Activators of Human Muscle Pyruvate Kinase (AID 954; active = well fitted curve in the direction sought with a large enough effect, not every such curve was filed as active); conditions: purified human muscle pyruvate kinase, luciferase-coupled luminescence, 1 h; series mostly up to 57.5 µM
Method in brief: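 Enzyme was run at intermediate activity so both inhibitors and activators could be detected. ATP formed from ADP and PEP by 0.1 nM human PKM2 during a 1 h room-temperature incubation was quantified by coupled luciferase luminescence.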

[6] = Confirmation and Secondary Assay for Modulators of Hemoglobin Beta Chain Splicing at IVS2 654 locus (AID 910); conditions: HeLa EGFP-654 splicing reporter, GFP fluorescence, 48 h; series mostly up to 46.1 µM;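 also: HeLa cells stably carrying EGFP split by mutant beta-globin IVS2-654 intron; per-well total GFP intensity by laser scanning cytometry after 2-day treatment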
Method in brief: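 Readout: per-well total peak green fluorescence (488 nm ex, 500–520 nm em) from objects 5–250 µm, reflecting correct splicing of an EGFP-654 reporter. Compounds were applied for 2 days at 37 °C to overnight-plated HeLa EGFP-654 cells; controls were DMSO and 500 nM IVS2-654 PNA.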

[7] = Confirmation and Secondary Assay for Modulators of Hemoglobin Beta Chain Splicing at IVS2 705 locus (AID 930); conditions: HeLa EGFP-705 splicing reporter, GFP fluorescence, 48 h; series mostly up to 46.1 µM;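 also: HeLa cells stably expressing the EGFP-705 splicing reporter; GFP fluorescence per well restored by corrected splicing of the IVS2-705 intron in EGFP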
Method in brief: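 HeLa EGFP-705 reporter; 500 cells/well, o/n 37C 5% CO2; cpd 2 d; 488 ex/500-520 em laser scan; total peak GFP intensity/well. Ref: 500 nM […] antisense PNA.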

[8] = Cell Viability - LYMP2-001 (AID 921); conditions: LYMP2-001 lymphoblastoid cell viability; series mostly up to 92.2 µM; also: nearly all actives have a fitted effect of over 70% in size; also: potency is read from the fitted curve at half-maximal effect
Method in brief: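 Human lymphoblastoid LYMP2-001 cells, 2500 per well, in complete medium, treated 24 h at 37 C. Viability from cellular ATP by CellTiter-Glo luminescence; AC50 from Hill-equation fits of qHTS concentration-response.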

[9] = MultiTox-Fluor Cytotoxicity Assay - LYMP1-001 - Dead Cells (AID 946); conditions: LYMP1-001 lymphoblastoid cells, dead-cell protease fluorescence; series mostly up to 92.2 µM;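 also: cells exposed to compound for 16 h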; also: potency is read from the fitted curve at half-maximal effect
Method in brief: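 In this qHTS, 15 uM tetraoctylammonium bromide defined 100% and DMSO defined basal activity. Lymphoblastoid cells (LYMP1-001, 2500 per well) received compound for 16 hr at 37 C before a fluorogenic dead-cell substrate readout at 485/520 nm.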

[10] = MultiTox-Fluor Cytotoxicity Assay - LYMP1-001 - Live Cells (AID 947); conditions: LYMP1-001 lymphoblastoid cells, live-cell protease fluorescence viability; series mostly up to 92.2 µM; also: potency is read from the fitted curve at half-maximal effect
[11] = Cell Viability - LYMP1-002 - Assay at 16 hr (AID 948); conditions: LYMP1-002 lymphoblastoid cell viability; series mostly up to 92.2 µM; also: potency is read from the fitted curve at half-maximal effect
Method in brief: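 LYMP1-002 human lymphoblastoid cells, 2500/well, were treated with compounds for 16 hr at 37 C in complete medium. Viability was read as intracellular ATP by CellTiter-Glo luminescence, and AC50 was derived from a Hill fit to concentration-response data.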

[12] = MultiTox-Fluor Cytotoxicity Assay - LYMP1-002 - Live Cells (AID 955); conditions: LYMP1-002 lymphoblastoid live-cell protease fluorescence viability; series mostly up to 46.1 µM;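 also: cells exposed to compound for 16 hours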; also: potency is read from the fitted curve at half-maximal effect
Method in brief: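 Cytotoxicity in the human lymphoblastoid line LYMP1-002 is measured as loss of live-cell protease activity after 16 h treatment in complete culture medium. AC50 is derived from Hill-equation fits of qHTS concentration-response data.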

[13] = MultiTox-Fluor Cytotoxicity Assay - LYMP1-002 - Dead Cells (AID 960); conditions: LYMP1-002 lymphoblastoid cells, dead-cell protease fluorescence; series mostly up to 46.1 µM; also: nearly all actives have a fitted effect of over 60% in size; also: potency is read from the fitted curve at half-maximal effect
Method in brief: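 Acute cytotoxicity in a human lymphoblastoid line is scored as rising dead-cell protease signal after 16 hr exposure at 37 C, measured fluorometrically (485/520).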

[14] = MultiTox-Fluor Cytotoxicity Assay - LYMP1-003 - Live Cells (AID 962); conditions: LYMP1-003 lymphoblastoid cells, MultiTox-Fluor live-cell protease fluorescence; series mostly up to 92.2 µM;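 also: cells exposed to compound for 16 hours at 37 °C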; also: potency is read from the fitted curve at half-maximal effect
Method in brief: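 Cells plated at 2500 per well and incubated 5 hr; compounds added and incubated 16 hr at 37 C; MultiTox-Fluor reagent added for 60 min at room temperature; fluorescence of liberated AFC measured at 405/510 nm.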

[15] = Cell Viability - LYMP1-003 - Assay at 24 hr (AID 963); conditions: LYMP1-003 lymphoblastoid cell viability; series mostly up to 92.2 µM; also: potency is read from the fitted curve at half-maximal effect
Method in brief: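 Acute toxicity in LYMP1-003 lymphoblastoid cells: 24 hr compound treatment at 37 C, ATP measured with CellTiter-Glo after 30 min at room temperature. AC50 derived by fitting the Hill equation to qHTS titrations.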

[16] = Cell Viability - LYMP1-003 - Assay at 40 hr (AID 964); conditions: LYMP1-003 lymphoblastoid viability; series mostly up to 92.2 µM; also: nearly all actives have a fitted effect of over 60% in size; also: potency is read from the fitted curve at half-maximal effect
Method in brief: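 This qHTS cytotoxicity screen treats human lymphoblastoid cells (LYMP1-003) with compounds for 40 hr and quantifies cellular ATP via luciferase luminescence.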

[17] = Cell Viability - LYMP2-003 (AID 965); conditions: LYMP2-003 lymphoblastoid cell viability; series mostly up to 92.2 µM;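 also: cells exposed to compounds for 24 h before reading; nearly all actives have a fitted effect of over 50% in size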; also: potency is read from the fitted curve at half-maximal effect
Method in brief: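 Human lymphoblastoid LYMP2-003 cells, 2500/well, exposed to compounds for 24 h at 37 C in complete medium. Viability read as intracellular ATP by CellTiter-Glo luminescence; AC50 from Hill-equation fits of qHTS concentration-response data.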

[18] = Cell Viability - LYMP2-004 (AID 966); conditions: LYMP2-004 lymphoblastoid cell viability, qHTS; series mostly up to 92.2 µM; also: nearly all actives have a fitted effect of over 65% in size
Method in brief: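 Acute toxicity is scored as a concentration-dependent drop in intracellular ATP, quantified by luciferase luminescence, in human lymphoblastoid cells exposed to compound for 24 hr. AC50 derives from Hill-equation modelling.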

[19] = Cell Viability - LYMP2-005 (AID 967); conditions: LYMP2-005 lymphoblastoid cell viability; series mostly up to 92.2 µM; also: potency is read from the fitted curve at half-maximal effect
Method in brief: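 Human lymphoblastoid LYMP2-005 cells, 2,500 per well in complete medium, rested 5 h at 37C then compound-treated 24 h at 37C. Intracellular ATP read by CellTiter-Glo luminescence after 30 min at room temperature; AC50 from Hill-equation fits of concentration-response data.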

Sequence of Pyruvate kinase PKM (Homo sapiens) (P14618 whole entry, looked up): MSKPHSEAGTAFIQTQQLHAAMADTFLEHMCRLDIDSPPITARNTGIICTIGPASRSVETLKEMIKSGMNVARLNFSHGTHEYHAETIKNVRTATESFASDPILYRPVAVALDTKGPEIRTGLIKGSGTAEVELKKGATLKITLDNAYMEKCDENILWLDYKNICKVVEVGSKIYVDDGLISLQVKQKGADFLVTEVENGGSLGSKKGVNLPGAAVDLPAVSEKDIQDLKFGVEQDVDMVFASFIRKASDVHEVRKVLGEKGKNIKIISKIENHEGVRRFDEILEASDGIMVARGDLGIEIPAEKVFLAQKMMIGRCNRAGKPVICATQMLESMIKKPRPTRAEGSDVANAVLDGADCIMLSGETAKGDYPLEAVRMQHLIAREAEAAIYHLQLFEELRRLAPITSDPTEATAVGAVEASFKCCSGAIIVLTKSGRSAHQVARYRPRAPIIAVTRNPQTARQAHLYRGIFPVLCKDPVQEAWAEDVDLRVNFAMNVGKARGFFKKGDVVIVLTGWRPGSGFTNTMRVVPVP
Sequence of Pyruvate kinase (Leishmania mexicana) (Q27686 2-499 E452W): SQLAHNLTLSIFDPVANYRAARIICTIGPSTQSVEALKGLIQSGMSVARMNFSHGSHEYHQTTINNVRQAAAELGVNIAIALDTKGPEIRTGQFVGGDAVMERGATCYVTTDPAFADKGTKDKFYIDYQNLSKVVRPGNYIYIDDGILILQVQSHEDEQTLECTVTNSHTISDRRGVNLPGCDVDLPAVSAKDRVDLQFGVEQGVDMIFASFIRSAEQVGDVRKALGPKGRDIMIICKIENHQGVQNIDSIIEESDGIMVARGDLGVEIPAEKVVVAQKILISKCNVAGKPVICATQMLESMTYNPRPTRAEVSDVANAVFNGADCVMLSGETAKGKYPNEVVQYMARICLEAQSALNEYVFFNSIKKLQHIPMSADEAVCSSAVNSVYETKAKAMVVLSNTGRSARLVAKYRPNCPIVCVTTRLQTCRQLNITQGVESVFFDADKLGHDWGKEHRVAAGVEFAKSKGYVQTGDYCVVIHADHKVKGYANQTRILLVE
Sequence of Muscarinic acetylcholine receptor M1 (Rattus norvegicus) (P08482 whole entry, looked up): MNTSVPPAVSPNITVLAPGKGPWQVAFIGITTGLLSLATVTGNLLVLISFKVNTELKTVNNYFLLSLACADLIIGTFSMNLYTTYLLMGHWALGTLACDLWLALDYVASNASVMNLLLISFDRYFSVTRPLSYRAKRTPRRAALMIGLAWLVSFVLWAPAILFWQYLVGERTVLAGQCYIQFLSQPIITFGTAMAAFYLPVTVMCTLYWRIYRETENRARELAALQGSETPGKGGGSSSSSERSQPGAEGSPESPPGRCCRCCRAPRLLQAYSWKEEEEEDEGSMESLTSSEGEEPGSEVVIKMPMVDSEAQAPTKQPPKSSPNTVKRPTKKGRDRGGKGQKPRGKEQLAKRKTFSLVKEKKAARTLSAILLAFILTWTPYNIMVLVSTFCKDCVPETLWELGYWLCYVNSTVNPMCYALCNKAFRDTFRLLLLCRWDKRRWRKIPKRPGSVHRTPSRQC

## CC(C)N(CCC(=O)c1ccc2ccccc2c1)Cc1ccccc1
[1]
  Potency: 2.51 µM (active)
[2]
  Potency: inactive
[3]
  Potency: inactive
[4]
  outcome: inactive
[5]
  outcome: inactive

## CC(=O)OCC[N+](C)(C)C
[6]
  outcome: inactive
[7]
  outcome: inactive

## CCN(CC)CCOc1ccc(/C(=C(\Cl)c2ccccc2)c2ccccc2)cc1
[6]
  outcome: inactive
[7]
  outcome: inactive

## O=C(Oc1ccccc1)c1ccccc1O
[8]
  Potency: inactive
[9]
  Potency: inactive
[10]
  Potency: inactive
[11]
  Potency: inactive
[12]
  Potency: inactive
[13]
  Potency: inactive
[14]
  Potency: inactive
[15]
  Potency: inactive
[16]
  Potency: inactive
[17]
  Potency: inactive
[18]
  Potency: inactive
[19]
  Potency: inactive

## CN(C)c1cc2c(Nc3ccc4c(cnn4Cc4ccccc4)c3)ncnc2cn1
[3]
  Potency: 11.2 µM (active)
[4]
  outcome: inactive
[5]
  outcome: inactive

## O=C(c1ccccc1)c1ccccc1
[8]
  Potency: inactive
[9]
  Potency: inactive
[10]
  Potency: inactive
[11]
  Potency: inactive
[12]
  Potency: inactive
[13]
  Potency: inactive
[14]
  Potency: inactive
[15]
  Potency: inactive
[16]
  Potency: inactive
[17]
  Potency: inactive
[18]
  Potency: inactive
[19]
  Potency: inactive

## Cc1ccc(O)cc1
[6]
  outcome: inactive
[8]
  Potency: inactive
[7]
  outcome: inactive
[9]
  Potency: inactive
[10]
  Potency: inactive
[11]
  Potency: inactive
[12]
  Potency: inactive
[14]
  Potency: inactive
[15]
  Potency: inactive
[16]
  Potency: inactive
[17]
  Potency: inactive
[18]
  Potency: inactive
[19]
  Potency: inactive

## COc1cc(C=O)ccc1O
[8]
  Potency: inactive
[9]
  Potency: inactive
[10]
  Potency: inactive
[11]
  Potency: inactive
[12]
  Potency: inactive
[13]
  Potency: inactive
[14]
  Potency: inactive
[15]
  Potency: inactive
[16]
  Potency: inactive
[17]
  Potency: inactive
[18]
  Potency: inactive
[19]
  Potency: inactive

## COc1ccccc1N1CCN(CCN2C(=O)CC3(CCCC3)CC2=O)CC1
[4]
  outcome: inactive
[5]
  outcome: inactive

## Cc1cc(C(C)(C)C)c(O)c(C(C)(C)C)c1
[6]
  outcome: inactive
[8]
  Potency: inactive
[7]
  outcome: inactive
[9]
  Potency: inactive
[10]
  Potency: inactive
[11]
  Potency: inactive
[12]
  Potency: inactive
[14]
  Potency: inactive
[15]
  Potency: inactive
[16]
  Potency: inactive
[17]
  Potency: inactive
[18]
  Potency: inactive
[19]
  Potency: inactive

## CCCCCCCCCCCCCCCC[n+]1ccccc1
[8]
  Potency: 10 µM (active)
[9]
  Potency: 10 µM (active)
[10]
  Potency: 20 µM (active)
[11]
  Potency: 25.1 µM (active)
[12]
  Potency: 12.6 µM (active)
[13]
  Potency: 10 µM (active)
[14]
  Potency: 31.6 µM (active)
[15]
  Potency: 20 µM (active)
[16]
  Potency: 10 µM (active)
[17]
  Potency: 31.6 µM (active)
[19]
  Potency: 15.8 µM (active)

## CC(C)(C)c1ccc(O)c(O)c1
[8]
  Potency: 31.6 µM (active)
[9]
  Potency: inactive
[10]
  Potency: inactive
[12]
  Potency: inactive
[13]
  Potency: inactive
[14]
  Potency: inactive
[15]
  Potency: inactive
[16]
  Potency: 25.1 µM (active)
[17]
  Potency: 50.1 µM (active)

## Nc1ncnc2nc[nH]c12
[6]
  outcome: inactive
[7]
  outcome: inactive

## C1=CC2C3C=CC(C3)C2C1 (stereo not drawn)
[8]
  Potency: inactive
[9]
  Potency: inactive
[10]
  Potency: inactive
[11]
  Potency: inactive
[12]
  Potency: inactive
[13]
  Potency: inactive
[14]
  Potency: inactive
[15]
  Potency: inactive
[16]
  Potency: inactive
[17]
  Potency: inactive
[19]
  Potency: inactive

## c1ccc2occc2c1
[8]
  Potency: inactive
[9]
  Potency: inactive
[10]
  Potency: inactive
[11]
  Potency: inactive
[12]
  Potency: inactive
[13]
  Potency: inactive
[14]
  Potency: inactive
[15]
  Potency: inactive
[16]
  Potency: inactive
[17]
  Potency: inactive
[18]
  Potency: inactive
[19]
  Potency: inactive

## Brc1ccccc1-c1ccccc1
[8]
  Potency: inactive
[9]
  Potency: inactive
[10]
  Potency: inactive
[11]
  Potency: inactive
[12]
  Potency: inactive
[13]
  Potency: inactive
[14]
  Potency: inactive
[15]
  Potency: inactive
[16]
  Potency: inactive
[17]
  Potency: inactive
[18]
  Potency: inactive
[19]
  Potency: inactive

## CC(=O)OC/C=C(C)/C=C/C=C(C)/C=C/C1=C(C)CCCC1(C)C
[6]
  outcome: inactive
[7]
  outcome: inactive
[10]
  Potency: inactive
[11]
  Potency: inactive
[12]
  Potency: inactive
[13]
  Potency: inactive
[14]
  Potency: inactive
[15]
  Potency: inactive

## Oc1ccccc1
[8]
  Potency: inactive
[9]
  Potency: inactive
[10]
  Potency: inactive
[11]
  Potency: inactive
[12]
  Potency: inactive
[13]
  Potency: inactive
[14]
  Potency: inactive
[15]
  Potency: inactive
[16]
  Potency: inactive
[17]
  Potency: inactive
[18]
  Potency: inactive
[19]
  Potency: inactive
